NadD block = NadD (S. aureus) enzyme inhibition. AID 602399. purified NadD enzyme, colorimetric absorbance read-out. hit rate 0.78% among 360,000. inhibition, % at 20 µM; in the data active = inhibition above about 26%
MsrA inhibitor = inhibits bovine methionine sulfoxide reductase A; purified bovine MsrA, absorbance read-out; AID 651718; inhibition, % at 15.5 µM; hit rate 0.75% among 360,000; in the data active = inhibition above about 4.5%
bovine MsrA act = bovine methionine sulfoxide reductase A activation; purified bovine MsrA, absorbance read-out; activation, % at 10.6 µM; hit rate 0.3% among 360,000; in the data active = activation above about 7.5%
rCAG binder = r(CAG) repeat RNA binding; TO-PRO-1 dye displacement fluorescence; inhibition, % at 3 µM; hit rate 1.3% among 370,000;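 active = inhibition above the plate cutoff, the mean of all test compounds on that plate plus 3 SD, cut at about 35% in these data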;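 note: higher means more dye released from RNA so lower well fluorescence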
rCAG bind conf = r(CAG) RNA repeat binding, confirmation | shares compounds with rCAG binder | TO-PRO-1 dye displacement fluorescence | inhibition, % at 3 µM | hit rate 70% among 4,300 | AID 652065;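 active = inhibition above a per-plate cutoff, the mean inhibition of sample wells plus 3 SD, cut at about 35% in these data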;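 note: loss of TO-PRO-1 fluorescence as compound displaces dye from 1x1 AA loop RNA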
DNA CAG counter = DNA CAG dye complex inhibition counter-screen. shares compounds with rCAG binder. d(CAG) DNA oligo TO-PRO-1 dye displacement, fluorescence. inhibition, % at 3 µM. hit rate 94% among 4,300;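 active = inhibition above its plate's cutoff, the mean test-well inhibition plus 3 SD, cut at about 4.8% in these data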;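 note: hits displace the dye from DNA and so lower well fluorescence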
dCAG dye DR = DNA CAG dye complex inhibition, dose response counter-screen. AID 686960. DNA CAG/GTC duplex TO-PRO-1 dye displacement fluorescence. shares compounds with rCAG binder. hit rate 20% among 250. IC50, µM; in the data active = IC50 below about 10 µM
A number is an active result. Most compounds without a hit are left out; they make up all but 2.7% or so of the library.

`CCC(=O)Nc1cc(-c2nn3c(C)nnc3s2)ccc1C` gave NadD block inactive, MsrA inhibitor inactive, bovine MsrA act inactive and rCAG binder inactive.
CCOc1ccccc1NC(=O)CCN1CCN(S(=O)(=O)c2ccc(Br)cc2)CC1 was read as NadD block inactive, MsrA inhibitor inactive, bovine MsrA act inactive, rCAG binder 36.0, rCAG bind conf inactive and DNA CAG counter inactive.
Screening Cc1[nH]n(-c2ccccc2)c(=O)c1C(c1ccc(O)c([N+](=O)[O-])c1)c1c(C)[nH]n(-c2ccccc2)c1=O returned NadD block inactive, MsrA inhibitor inactive, bovine MsrA act inactive, rCAG binder 46.4, rCAG bind conf inactive and DNA CAG counter 7.8.
Screening COc1ccc(C2CC(c3ccccc3)=NN2C(=O)COC(=O)CNC(=O)c2ccccc2)cc1 (stereo unspecified) returned NadD block inactive, MsrA inhibitor inactive, bovine MsrA act inactive and rCAG binder inactive.
For CC(C)(C)c1ccc(CC(=O)N2CCC2(C)C(=O)NS(=O)(=O)c2cccc(F)c2)cc1 (stereo unspecified) the results were NadD block inactive, MsrA inhibitor inactive, bovine MsrA act inactive, rCAG binder 38.9, rCAG bind conf inactive and DNA CAG counter 5.4.
For COc1ccc(NC(=O)CSc2nc(O)cc(=O)n2-c2ccc(OC)cc2)cc1 the results were NadD block inactive, MsrA inhibitor inactive, bovine MsrA act inactive, rCAG binder 40.4, rCAG bind conf inactive and DNA CAG counter 4.5.
`O=C(Nc1nnc(SCc2ccccc2)s1)c1cccs1` gave NadD block inactive, MsrA inhibitor inactive, bovine MsrA act inactive and rCAG binder inactive.
Cc1ccccc1S(=O)(=O)Nc1ncnc2scc(-c3ccccc3)c12 was read as NadD block inactive, MsrA inhibitor inactive, bovine MsrA act inactive, rCAG binder 54.5, rCAG bind conf 50.4 and DNA CAG counter 16.4.
Screening C/C(=N\NC(=O)Cn1ccc(C(F)(F)F)n1)c1ccc(N2CCOCC2)cc1 returned NadD block inactive, MsrA inhibitor inactive, bovine MsrA act inactive and rCAG binder inactive.
COc1cc(-c2cc(NC=O)c3ncc(-c4cccc(C(F)(F)F)c4)n3c2)cc(OC)c1OC was read as NadD block inactive, MsrA inhibitor inactive, bovine MsrA act inactive and rCAG binder inactive.
`O=C(Nc1nnc(-c2cccs2)o1)c1cccc(Oc2ccccc2)c1` gave NadD block inactive, MsrA inhibitor inactive, bovine MsrA act inactive, rCAG binder 38, rCAG bind conf 53 and DNA CAG counter 15.
CCOc1ccc(/C=C2\SC(=S)N(NS(=O)(=O)c3ccccc3)C2=O)cc1OC was read as NadD block inactive, MsrA inhibitor inactive, bovine MsrA act inactive, rCAG binder 79, rCAG bind conf 71 and DNA CAG counter 35.
`Cc1ccnc2c(N3C(=O)C4C5c6ccccc6C(c6ccccc65)C4C3=O)cccc12` (stereo unspecified) gave NadD block inactive, MsrA inhibitor inactive, bovine MsrA act inactive, rCAG binder 47, rCAG bind conf inactive and DNA CAG counter 4.4.
Screening COC(=O)c1c[nH]n2c(=O)c(Cl)c(C)nc12 returned NadD block inactive, MsrA inhibitor inactive, bovine MsrA act inactive and rCAG binder inactive.
COc1ccccc1C(=O)Nc1ccc(C(=O)Nc2ccccc2C(=O)O)cc1 was read as NadD block inactive, MsrA inhibitor inactive, bovine MsrA act inactive, rCAG binder 42, rCAG bind conf 60 and DNA CAG counter 20.
CCn1c(SCC(=O)Nc2ccc3c(c2)c2ccccc2n3CC)nnc1-c1ccco1 was read as NadD block 63, MsrA inhibitor inactive, bovine MsrA act inactive, rCAG binder 35, rCAG bind conf inactive and DNA CAG counter 13.
Screening CC1=C(C(=O)OCC(C)C)C(c2cccc(F)c2)N2C(=O)C(C)SC2=N1 (stereo unspecified) returned NadD block inactive, MsrA inhibitor inactive, bovine MsrA act inactive and rCAG binder inactive.
Screening C=CCN1C(=O)[C@@H](CC(=O)NCc2cccc(C(F)(F)F)c2)[C@]2(C(=O)OC)CCCCC=C12 returned rCAG binder inactive.
For Cc1ccc(S(=O)(=O)N2CCOCC2)cc1NC(=O)Cn1c(=O)ccn(Cc2ccccc2)c1=O the results were NadD block inactive, MsrA inhibitor inactive, bovine MsrA act inactive and rCAG binder inactive.
Screening O=C1C(=Cc2cn(-c3ccccc3)nc2-c2ccc(OCc3ccc(Cl)cc3)cc2)SC(=S)N1CCS(=O)(=O)O returned NadD block 59.9, MsrA inhibitor inactive, bovine MsrA act inactive, rCAG binder 68.3, rCAG bind conf 58.4 and DNA CAG counter 42.6.
Screening Cc1nn(Cc2noc(C(=O)NCc3ccccn3)n2)c(C)c1Br returned NadD block inactive, MsrA inhibitor inactive, bovine MsrA act inactive and rCAG binder inactive.
COc1cccc(C(c2c(C)[nH]n(-c3ccccc3)c2=O)c2c(C)[nH]n(-c3ccccc3)c2=O)c1OC was read as NadD block inactive, MsrA inhibitor inactive, bovine MsrA act inactive, rCAG binder 53.9, rCAG bind conf 42.4 and DNA CAG counter 13.8.
`O=C(COc1ccc2c(-c3ccccc3)cc(=O)oc2c1)NC(Cc1c[nH]c2ccccc12)C(=O)O` (stereo unspecified) gave NadD block inactive, MsrA inhibitor inactive, bovine MsrA act inactive, rCAG binder 54, rCAG bind conf 49 and DNA CAG counter 12.
CCn1c2ccccc2c2cc(/C=N/NC(=O)c3ccc(O)cc3)ccc21 was read as NadD block inactive, MsrA inhibitor inactive, bovine MsrA act inactive and rCAG binder inactive.
For Cc1cccc(N2CCN(c3ccc4cc(S(=O)(=O)N5CCCCC5)ccc4n3)CC2C)c1 (stereo unspecified) the results were NadD block inactive, MsrA inhibitor inactive, bovine MsrA act inactive and rCAG binder inactive.
`Cc1cc(C(=O)NC2CCC(O)CC2)c(C)o1` (stereo unspecified) gave NadD block inactive, MsrA inhibitor inactive, bovine MsrA act inactive and rCAG binder inactive.
For Cc1ccc(Cn2c(C3CCCN3c3nc(-c4ccc(F)cc4)cs3)nc3cc(C(F)(F)F)ccc32)cc1 (stereo unspecified) the results were NadD block inactive, MsrA inhibitor inactive, bovine MsrA act inactive and rCAG binder inactive.
For CN1C(=O)NC(c2ccccc2)C2=C1CN(c1cccc(C(F)(F)F)c1)C2=O (stereo unspecified) the results were NadD block inactive, MsrA inhibitor inactive, bovine MsrA act inactive, rCAG binder 49, rCAG bind conf inactive and DNA CAG counter inactive.
For Cc1ccccc1CN(C)C(=O)CNC(=O)c1ccc2ccccc2c1 the results were NadD block inactive, MsrA inhibitor inactive, bovine MsrA act inactive and rCAG binder inactive.
COc1ccc(-c2nn(-c3ccccc3)cc2/C=C(\C#N)S(=O)(=O)c2ccccc2)cc1OC was read as NadD block inactive, MsrA inhibitor inactive, bovine MsrA act inactive and rCAG binder inactive.
`CCOc1cc(/C=N/NC(=O)C(N)=O)cc(Br)c1O` gave NadD block inactive, MsrA inhibitor inactive, bovine MsrA act inactive, rCAG binder 36, rCAG bind conf inactive and DNA CAG counter inactive.
For C=CCN1C(=O)/C(=C/c2ccc(OC(C)=O)c(OCC)c2[N+](=O)[O-])SC1=S the results were NadD block inactive, MsrA inhibitor inactive, bovine MsrA act inactive, rCAG binder 79.8, rCAG bind conf 42.2 and DNA CAG counter 12.3.
O=C(O)CCc1ccc(-c2ccccc2)n1NC(=O)c1sc2ccccc2c1Cl was read as NadD block inactive, MsrA inhibitor inactive, bovine MsrA act inactive, rCAG binder 57, rCAG bind conf inactive and DNA CAG counter 11.
CC1(C(=O)NS(=O)(=O)c2cccc(F)c2)CCN1C(=O)Cc1ccc(-c2ccccc2)cc1 (stereo unspecified) was read as NadD block inactive, MsrA inhibitor inactive, bovine MsrA act inactive, rCAG binder 50.7, rCAG bind conf 50.4 and DNA CAG counter 14.6.

Compound activity: PubChem BioAssay, several laboratories
